Screens: PubChem, Sanford-Burnham Center for Chemical Genomics
Sampled rows, rich in hits. Any-hit rate of the full collection: about 3%.
SENP8 block-1: SENP8 (human) protease inhibition; recombinant SENP8, Nedd8 substrate fluorescence; Q96LD8; inhibition, % at 20 µM; 360,000 tested, 0.64% active; in the data active means inhibition mostly above about 40%, no sharp cut-off; inactive means mostly below about 27%
C8 TRAIL sens: caspase-8 TRAIL sensitization; NB7+C8 cells + TRAIL, ATPlite viability luminescence; inhibition (viability loss, TRAIL sensitization), % at 10 µM; 360,000 tested, 1% active;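 active means compounds causing at least 50% loss of cell viability in the single-dose screen, relative to plate controls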
PPC-1+TRAIL kill: kills PPC-1 cancer cells in the presence of TRAIL; PPC-1 cells + TRAIL, ATPLite viability luminescence; cell killing (% activity), % at 4 µM or 5 µM; 220,000 tested, 0.41% active; AID 1443;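 active means cell killing above 50% in the first pass at 4 µM, then a duplicate retest at 5 µM averaging 50% or more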;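 further: plate controls were cells with TRAIL plus DMSO for no effect and medium-only wells lacking cells for full effect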
SENP8 block-2: blocks the human protease SENP8 | purified SENP8, Z-RLRGG-aminoluciferin cleavage, luminescence | 330,000 tested, 1.2% active | inhibition, % at 10 µM | AID 2540 | Q96LD8; in the data active means inhibition above about 50%
SENP7 block: blocks the human protease SENP7 | Q9BQF6 | recombinant SENP7, Z-RLRGG-aminoluciferin luminescence, 40 min | inhibition, % at 5 µM | 330,000 tested, 1.5% active;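 active means inhibition above about 50% at the single test dose, limit read from the data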;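 further: plate controls were DMSO with enzyme for no effect and no enzyme buffer wells for full effect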
Target sequence (Q9BQF6 706-1050 limits assumed): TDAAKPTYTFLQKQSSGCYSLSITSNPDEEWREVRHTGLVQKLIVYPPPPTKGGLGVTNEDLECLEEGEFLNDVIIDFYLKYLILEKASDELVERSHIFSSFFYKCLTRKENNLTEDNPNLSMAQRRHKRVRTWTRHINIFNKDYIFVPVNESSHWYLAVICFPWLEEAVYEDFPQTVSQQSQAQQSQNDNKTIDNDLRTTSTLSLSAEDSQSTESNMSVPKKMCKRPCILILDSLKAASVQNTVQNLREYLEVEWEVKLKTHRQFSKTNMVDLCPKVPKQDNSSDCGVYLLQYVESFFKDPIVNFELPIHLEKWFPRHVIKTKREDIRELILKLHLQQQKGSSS
SENP6 inh: inhibitors of human SENP6 protease; Q9GZR1; Recombinant SENP6 catalytic domain, aminoluciferin luminescence; inhibition, % at 10 µM; 330,000 tested, 1.8% active; AID 2599;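 active means inhibition above about 50% at the single tested dose, limit read from the data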;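 further: plate controls were DMSO wells with enzyme for no effect and DMSO wells lacking enzyme for full effect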
SENP8 confirm: confirmation of human SENP8 protease inhibitors. shares compounds with SENP7 block. Recombinant SENP8, Z-RLRGG-aminoluciferin luminescence, 60 min. inhibition, % at 12.5 µM. 6,200 tested, 40% active. AID 488912;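 active means mean inhibition across replicates above about 50%, limit read from the data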
SENP6 confirm: human SENP6 inhibition, confirmed; shares compounds with SENP7 block; AID 488915; 6,200 tested, 58% active; inhibition, % at 12.5 µM; recombinant SENP6, Z-RLRGG-aminoluciferin luminescence
SENP7 confirm: confirmation of human SENP7 protease inhibitors | AID 488917 | recombinant SENP7, Z-RLRGG-aminoluciferin luminescence, 40 min | inhibition, % at 12.5 µM | shares compounds with SENP7 block | 6,200 tested, 69% active
Casp3 select: caspase-3 inhibition (SENP selectivity assay) | shares compounds with SENP7 block | purified caspase-3, Z-DEVD-aminoluciferin luminescence, 60 min | inhibition, % at 12.5 µM | 6,200 tested, 60% active;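 active means mean inhibition above about 50%, limit read from the data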;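 further: plate controls were enzyme with DMSO for no effect and wells without caspase-3 for full effect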
Target sequence (P42574 28-227 limits assumed): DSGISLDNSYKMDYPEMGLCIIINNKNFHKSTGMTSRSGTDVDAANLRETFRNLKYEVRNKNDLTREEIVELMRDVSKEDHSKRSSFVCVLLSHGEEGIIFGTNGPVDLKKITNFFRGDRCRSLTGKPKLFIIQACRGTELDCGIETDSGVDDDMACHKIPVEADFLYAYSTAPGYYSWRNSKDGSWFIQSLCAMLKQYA
Luc interf: counter-screen for SENP inhibitors: luminescence interference; shares compounds with SENP7 block; 6,200 tested, 39% active; AID 488919; inhibition, % at 12.5 µM; Pre-incubated SENP8/Z-RLRGG-aminoluciferin, luciferase luminescence interference;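 active means mean inhibition above about 50% when retested at one dose, limit read from the data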;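 further: plate controls were DMSO wells with completed reaction for no effect and substrate without enzyme for full effect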
The depositor's hits bear a star; . = not tested or not shown.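 How the source made its calls, unless noted: active means mean inhibition above about 50% in the one-dose retest (limit read from the data); inactive means the rest.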

SMILES	SENP8 block-1	C8 TRAIL sens	PPC-1+TRAIL kill	SENP8 block-2	SENP7 block	SENP6 inh	SENP8 confirm	SENP6 confirm	SENP7 confirm	Casp3 select	Luc interf
Cc1ccc(C)c(N=Cc2c(O)c3ccccc3oc2=O)c1	-255.5	-28.4	.	-12.5	-23.0	-6.5	.	.	.	.	.
Cc1cc(COc2ccccc2)oc1C(=O)O	20.7	-0.8	.	97.4*	99.7*	95.2*	98.7*	99.6*	102.8*	88.5*	98.0*
Cc1cc(NC(=O)C(C)SCC(=O)Nc2ccc(Br)cc2Br)no1 (centres undefined)	7.4	-1.8	.	-2.9	17.8	-21.6	.	.	.	.	.
COc1ccc(CCNC(=O)CCNS(=O)(=O)c2cccc3nonc23)cc1OC	0.3	2.8	17.0	-1.0	80.1*	-10.8	-0.2	6.8	7.8	1.5	1.1
Oc1ccc(C=NNc2nc3ccccc3s2)c(O)c1	-195.7	25.2	.	.	.	.	.	.	.	.	.
CC(C)(C)c1ccc(-c2nnc(N)o2)cc1	2.9	19.1	15.4	1.0	3.1	-2.7	.	.	.	.	.
O=c1[nH]c2ccccc2n1CCC1CCCCC1	11.0	0.0	17.5	0.5	2.0	-18.8	.	.	.	.	.
Cc1ccc2c(c1)COc1c3ccc(C(=O)N4CCOCC4)cc3nn1-2	-324.9	27.2	18.5	42.5	69.3*	70.8*	71.5*	69.1*	90.4*	88.2*	75.6*
Cc1cc(C(=O)CN2C(=O)c3ccccc3C2=O)c(C)n1Cc1cccs1	13.0	46.4	4.7	-10.8	-4.4	-24.6	.	.	.	.	.
Cc1ccc(C=C2C(=O)c3ccccc3C2=O)s1	39.7	-9.8	-1.3	80.8*	91.9*	69.9*	68.4*	94.3*	98.7*	87.8*	40.4
Cc1ccc(C(=O)Nc2nc3ccccc3[nH]2)cc1	-3.3	92.8*	.	93.3*	96.8*	93.2*	10.5	8.5	-4.0	47.9	10.2
Cc1ccc(OCC(=O)NNC(=O)C2CSC3(C)CCC(=O)N23)cc1 (centres undefined)	5.5	-11.0	.	-0.4	4.0	2.4	.	.	.	.	.
O=C(O)c1ccc(N/N=C/c2cccc(F)c2)cc1	-63.7	2.7	9.0	97.2*	84.3*	100.2*	99.6*	100.2*	103.5*	98.0*	98.6*
CN(C)c1ccc(C=Nc2cnn(C)c2C(N)=O)cc1	-49.3	6.1	10.9	67.6*	77.5*	73.0*	10.2	44.9	78.5*	62.5*	24.0
CCOC(=O)CN1C(=O)S/C(=C\c2ccc(-c3ccc(C(=O)O)c(Cl)c3)o2)C1=O	-258.0	-4.8	.	6.6	1.3	-0.8	.	.	.	.	.
COCc1[nH]c(=S)[nH]c(=O)c1C	17.3	18.6	13.2	-14.9	1.1	-10.5	.	.	.	.	.
CN(N=Nc1nc[nH]c1C(N)=O)C1CCCCC1	14.9	-6.9	.	.	.	.	.	.	.	.	.
CCOC1=C2CN(S(=O)(=O)c3ccccc3)[C@H](c3ccccc3)C[C@H]2n2c(=O)n(-c3ccccc3)c(=O)n2C1	15.0	7.7	.	.	.	.	.	.	.	.	.
Cc1ccc(NC(=O)c2cnccn2)cc1C	12.2	4.9	.	39.1	70.7*	68.7*	66.0*	60.8*	83.4*	84.1*	63.4*
CCN(CC)CCNC(=O)c1cc([N+](=O)[O-])c(N(C)C)cc1OC	31.4	-13.6	4.7	-2.4	-1.7	-2.0	.	.	.	.	.
CCOc1ccccc1OCCC(=O)OCC(=O)c1ccc[nH]1	5.7	1.4	20.4	1.8	-2.5	-10.3	.	.	.	.	.
Clc1ccc(SCc2cn3ccsc3n2)cc1	18.3	10.3	10.5	-8.9	14.2	14.4	.	.	.	.	.
N/C(=N\OC(=O)c1ccco1)c1cccc(Br)c1	18.8	-0.2	-2.9	52.2*	74.4*	78.3*	70.0*	67.6*	90.0*	75.9*	67.2*
Cc1ccccc1S(=O)(=O)Cc1ccc(C(=O)NC2CCCCC2)o1	10.2	21.0	.	0.0	-5.3	5.0	.	.	.	.	.
COc1cc(OC)cc(C(=O)Nc2ccc(-n3cnnn3)c(C)c2)c1	12.0	-29.4	9.8	92.2*	1.1	93.8*	68.9*	91.7*	100.8*	94.9*	91.7*
SMILES	SENP8 block-1	C8 TRAIL sens	PPC-1+TRAIL kill	SENP8 block-2	SENP7 block	SENP6 inh	SENP8 confirm	SENP6 confirm	SENP7 confirm	Casp3 select	Luc interf
Cn1cc(/C=C/C(=O)c2ccccc2)c2ccccc21	-251.6	59.9*	34.8	63.4*	78.8*	69.4*	5.8	73.7*	88.7*	44.7	42.7
CC(=O)c1cc2c(cc1NS(=O)(=O)c1ccc(F)cc1)OCO2	6.0	-1.3	1.8	-3.4	4.7	5.1	.	.	.	.	.
Cc1ccc(N2C(=O)c3ccc(N)cc3C2=O)cc1C	-87.7	7.4	-4.1	39.6	50.6*	64.7*	63.0*	59.8*	85.9*	54.5*	62.8*
O=C(O)c1ccc(C(=O)Nc2cccc3ccccc23)c(C(=O)O)c1	-311.3	5.8	.	33.2	57.2*	67.0*	-3.4	4.7	-1.8	7.0	8.4
COc1ccc(NC(=O)c2ccccc2)cc1	15.2	28.7	.	41.1	57.7*	50.7*	30.6	31.5	77.8*	79.4*	56.6*
Cc1cccc(NC(=O)c2ccc(OC3CSC3)cc2)c1	13.9	35.7	47.0	90.7*	97.1*	94.2*	65.6*	89.4*	99.1*	92.8*	60.8*
CCOc1cc(C)c(Cl)cc1S(=O)(=O)N(CC)CC	15.0	-1.1	24.8	62.7*	-5.1	2.8	4.3	9.7	10.6	2.6	4.5
O=C(NC(=S)Nc1ccc(S(=O)(=O)Nc2nccs2)cc1)c1ccc(F)cc1	10.6	18.7	14.2	23.2	0.9	64.0*	36.1	33.0	66.1*	45.1	52.1*
N#Cc1ccc(COC(=O)CN2C(=O)NC3(CCCC3)C2=O)cc1	2.4	1.6	.	-9.5	9.5	-12.8	.	.	.	.	.
CC1(C)Oc2ccc3ccc(=O)oc3c2C(/C=N/O)=C1Cl	2.3	-13.8	.	4.5	-0.5	-7.9	.	.	.	.	.
Cc1ccsc1/C=N/NC(=O)c1sccc1C	-6.3	18.1	15.0	84.1*	93.0*	88.4*	13.6	91.5*	100.6*	93.8*	22.9
